# TEAD-YAP block – TEAD-YAP interaction inhibition | HEK-TIYL cells, TEAD-Gal4/YAP UAS-luciferase luminescence | AID 1259422 | 640,000 tested, 1.4% active | inhibition, % at 9.12 µM; in the data active means inhibition above about 32%;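 further: 0% = median of test compound wells and 100% = reference inhibitor wells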
# MITF inh – inhibitors of human MITF | inhibition, % at 2.6 µM | 650,000 tested, 0.91% active | AlphaScreen MITF homodimerization, bead proximity signal; in the data active means inhibition above about 50%;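 further: 0% = vehicle wells with protein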
# FBW7 act – activators of human E3 ligase FBW7; AlphaScreen FBW7–phospho-cyclin E peptide binding, activator screen; normalized activity (activation), % at 26.1 µM; AID 1259310; Q969H0; 650,000 tested, 0.13% active; in the data active means normalized activity above about 1.9%;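 further: purified mutant Fbw7 with reduced substrate affinity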
# GPR151 ag – human GPR151 activation; activation, % at 11.2 µM; Q8TDV0; 650,000 tested, 1% active; PathHunter beta-arrestin GPR151 cells, luminescence; AID 1508602; in the data active means activation above about 4.9%;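 further: 0% = median of compound wells and 100% = cells with positive control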
# Target sequence (Q8TDV0 whole entry, looked up): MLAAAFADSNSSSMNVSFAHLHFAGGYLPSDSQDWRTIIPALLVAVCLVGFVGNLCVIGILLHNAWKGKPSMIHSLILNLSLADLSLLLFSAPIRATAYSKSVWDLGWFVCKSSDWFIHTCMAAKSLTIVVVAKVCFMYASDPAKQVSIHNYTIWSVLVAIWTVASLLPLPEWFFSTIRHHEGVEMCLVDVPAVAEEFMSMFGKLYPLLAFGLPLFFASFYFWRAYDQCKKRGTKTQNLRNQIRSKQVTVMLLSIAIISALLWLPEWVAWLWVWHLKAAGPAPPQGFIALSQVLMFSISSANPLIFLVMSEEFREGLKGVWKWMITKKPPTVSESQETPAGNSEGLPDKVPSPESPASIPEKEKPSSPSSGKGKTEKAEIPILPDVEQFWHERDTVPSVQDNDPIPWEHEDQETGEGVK
# Active calls of the source: *. This is a sample that favours compounds with a hit; in the whole collection about 3.5% have one here.
SMILES,TEAD-YAP block,MITF inh,FBW7 act,GPR151 ag
O=C(CSc1ccsc1[N+](=O)[O-])NCCCN1CCN(c2ccccc2F)CC1,6,-4,0,0
Cc1ccc(-c2nc3ccccc3s2)cc1[N+](=O)[O-],-32,-1,0,1
O=C(CCNC(=O)Oc1ccccc1)NC1CCCCC1,6,7,1.9*,-1
Cc1cc(/C=C2\Sc3ccccc3N2C)cc(C)[n+]1N1CCN(C)CC1,73*,22,0,0
COc1ccccc1N1CCN(C(=O)c2cc(OC)c(OC)c(OC)c2)CC1,64*,-8,0,1
CCOC(=O)CCCCC(=O)c1[nH]c(=O)[nH]c1CNc1ccc(Br)cc1,3,27,1,-2
CC[n+]1c(/C=C/c2ccc(OC)c(OC)c2)ccc2ccccc21,59*,15,1,1
CCn1cc(/C=C/C(=O)c2ccc(O)cc2)c(C)n1,86*,7,0,0
O=C1NC(=S)S/C1=C\c1ccc(-c2cccc(C(=O)O)c2)o1,5,70*,-1,0
Cc1ccc(CN2CCN(/N=C/c3ccc(O)c(O)c3)CC2)cc1,6,55*,-1,1
C=CCNC(=O)c1cc(Cl)ccc1NC(=O)c1ccc(OC)c(OC)c1,8,6,0,-1
O=[N+]([O-])c1ccc(NC(=S)Nc2ccc3c(c2)OCCO3)cc1,20,7,0,-1
Cc1cc2c(o1)c1cnn(C(C)C(N)=O)c(=O)c1n2C (stereo not drawn),2,-4,0,0
COc1cc(C(=O)Nc2ccc(-c3nc4ccccc4[nH]3)cc2)cc(OC)c1OC,32*,8,0,0
OCc1ccccc1-c1cnn2c(N3CCOCC3)ccnc12,94*,12,0,-4
COC(=O)c1ccccc1NC(=O)c1cc(OC)c(OC)cc1[N+](=O)[O-],-6,-19,1,-2
C/C(=N\NC(N)=O)c1ccc(N2CCOCC2)cc1,-3,5,0,-1
Cc1cc(C)cc(NC(=O)C2CC23CCN(Cc2cccc(C)n2)CC3)c1 (stereo not drawn),-2,1,0,-1
CN1CCN(CC(O)COc2ccc(Br)cc2)CC1 (stereo not drawn),-1,-6,0,0
O=C1N=C(N2CCCC2)S/C1=C\C=C\c1ccccc1,78*,-1,0,0
COc1ccc(C(=O)Nn2c(SCC(=O)NC3CCCC3)nc3ccccc3c2=O)cc1,79*,-1,0,0
O=C(Nc1ccc(F)cc1)c1ccc(Cl)c([N+](=O)[O-])c1,48*,19,0,1
COCC1CCN(C(=O)CC2C(=O)NCCN2Cc2ccc(F)c(F)c2)CC1 (stereo not drawn),12,5,0,2
CC(C)CNS(=O)(=O)c1ccc(CCC(N)=O)cc1,-17,5,1,-1
CCN(CC)C(=O)C1CCCN(c2nc(NCc3nc4ccccc4[nH]3)c3ncn(-c4ccsc4)c3n2)C1 (stereo not drawn),85*,3,0,1
SMILES,TEAD-YAP block,MITF inh,FBW7 act,GPR151 ag
Cc1ccc2nc(-c3cccc(N)c3)oc2c1,46*,20,1,-10
COc1cc(/C=N/NC(=O)c2cc(OC)c(OC)c(OC)c2)ccc1O,56*,1,0,1
Nc1ccc(N2CCCCC2)cc1N1CCCCC1,72*,39,-1,0
Oc1c(C(Nc2cccc(Cl)c2)c2ccccn2)ccc2cccnc12 (stereo not drawn),62*,45,0,-1
CCc1cccc(CC)c1NC(=O)CCS(=O)(=O)c1ccc(OC)cc1,4,43,1,2
COc1ccc(Br)cc1CNC(=O)c1ccc(N2CCCC2=O)cc1,-8,-5,0,-1
Cc1cc(Cn2cnc3ccccc32)c(C)cc1Cn1cnc2ccccc21,36*,8,0,0
Fc1ccc(-c2cnc3c(N4CCOCC4)nccn23)cc1,-45,12,0,-1
COc1ccc2c(c1)C(=NO)c1cc(OC)ccc1-2,-17,12,0,0
C/C=C/C(=O)Oc1ccccc1/C=C1/N=C(c2ccc(Cl)cc2)OC1=O,36*,19,0,-1
CCC(=O)Oc1ccc(C(=O)Nc2ccc(N(C)C)cc2)cc1,38*,-9,0,-1
O=C1OC(c2cccc(Cl)c2)=N/C1=C\c1ccccc1,73*,-9,0,-8
CCN1C(=O)C(=Cc2ccc(-c3ccc(C(C)=O)cc3)o2)C(=O)N(CC)C1=S,-7,78*,0,1
CCOc1cc(-c2nnc(SCC(=O)NCc3ccc(C)cc3)nc2-c2ccc(OC)c(OCC)c2)ccc1OC,11,-6,0,0
Cc1ccccc1C(=O)Nc1ccc(OC(=O)c2ccccc2C)cc1,64*,-4,0,3
CCN(CC)C(=O)c1ccc(S(=O)(=O)c2ccc(Br)cc2)c([N+](=O)[O-])c1,49*,11,0,-1
NC(=O)C(=O)N/N=C/c1cccc(O)c1O,-7,56*,-1,1
O=C(Cc1ccc2c(c1)OCO2)Nc1cc(Nc2ccccc2-c2nn[nH]n2)c(C(F)(F)F)cn1,5,10,1,-1
COC(=O)c1ccc2c(c1)C1C=CCC1C(c1ccc(C(=O)O)cc1)N2 (stereo not drawn),7,70*,-1,-1
S=c1[nH]c2cc(Cl)ccc2n1C1CCCCC1,2,-8,3.1*,-1
O=C1CCCN1CCCNc1nc(Nc2ncccn2)nc2c1ncn2-c1ccsc1,0,-5,0,1
COc1cccc(CNC(=O)c2cc(-c3ccncc3)nc3ccccc23)c1,6,6,0,-1
CNC(=O)c1ccccc1Nc1cc(NC(=O)Cc2cccc(OC)c2)ncc1C(F)(F)F,64*,-10,0,1
CCOC(=O)C1=C(C)N=c2s/c(=C\c3cc(Br)ccc3OC)c(=O)n2C1c1ccc(N(C)C)cc1 (stereo not drawn),-1,-13,0,0
COc1ccc2[nH]c3c(=O)n(CCCCC(=O)NC(C)C)c(=S)[nH]c3c2c1,0,9,1,0
SMILES,TEAD-YAP block,MITF inh,FBW7 act,GPR151 ag
COc1ccc2c(=O)c(-c3cscn3)coc2c1,44*,-3,0,-3
COc1cc(Nc2nc(Nc3ccc(C(F)(F)F)cc3)nc3c2ncn3-c2ccsc2)cc(OC)c1OC,7,17,0,0
COc1ccc(-c2noc(CN(C(C)C)S(=O)(=O)c3ccccc3[N+](=O)[O-])n2)cc1,1,-1,0,-1
CCN(CC)CCCNc1nc2ccccc2c2nc(-c3cccnc3)nn12,49*,12,0,0
Cc1cc2nc(-c3cc(N)ccc3O)oc2cc1C,65*,6,0,-8
CC(C)OC1OC(=O)C(Cl)=C1N1CCOCC1 (stereo not drawn),-7,-3,0,0
CSc1nnc(NC(=O)c2cccc(C)c2)s1,-29,1,0,-2
O=C1CCCC(O)=C1N=Nc1ccc(C(=O)O)cc1,-7,66*,0,-2
O=C(NCCc1ccccc1)c1cnn2cc(Br)cnc12,-46,-1,0,1

# Screens (PubChem BioAssay)
